These results are taken from the supplement of paper PMC7366291.

Structures are written as SMILES. Where a name gives a salt, the structure may show the parent alone. ± gives the standard deviation or the standard deviation of the averaged measurements.

Common to all, as to conditions: 25 µM; exposure: 24-48 hpf
Test [1] has as its system Danio rerio Tg(wt1b:EGFP) embryo, pronephros. In words: glomerular separation, fold change vs DMSO control; higher = glomeruli further apart (abnormal). The method in brief:
(§1)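 Distances and angles describing the pronephros were computed by a Fiji macro from 16 reference points set manually on maximum projections of dorsal images. These images came from dechorionated Tg(wt1b:EGFP) zebrafish embryos held in agarose-filled 96-well plates after exposure to 25 μM compound in 0.5% DMSO, in HEPES-buffered E3 with 0.003% PTU, from 24 to 48 hpf at 28.5°C. Any value more than 2 SD from the feature mean was excluded. Features are stated as fold change relative to the mean of same-day DMSO-treated embryos.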

Test [2] has the same test system. In words: glomerular width (mean of left and right), fold change vs DMSO control; higher = wider glomerulus. The method, boiled down: as §1
Test [3] shares this test system. In words: fraction of imaged embryos annotated as normal kidney; higher = less nephrotoxic; extreme values may be limits of the assay. The method, boiled down:
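The value given is the share of embryos in each treatment scored as having a normal kidney. To obtain it, dechorionated Tg(wt1b:EGFP) zebrafish embryos were treated from 24 to 48 hpf at 28.5°C with 25 μM compound in 0.5% DMSO, in 5 mM HEPES-buffered E3 with 0.003% PTU. Pronephroi were imaged by widefield fluorescence (470 nm, 10 z-slices), and every embryo was annotated by hand from maximum projections.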

The test system is the same in test [4]. Nature of the test: pronephric angle neck segment to proximal convoluted tubule (mean of left and right), fold change vs DMSO control; higher = larger pronephric angle. The method in brief:
as §1

In test [1], `COc1ccc(C[C@@H]2c3cc(OC)c(OC)cc3CC[N@+]2(C)CCC(=O)OCCCCCOC(=O)CC[N@@+]2(C)CCc3cc(OC)c(OC)cc3[C@H]2Cc2ccc(OC)c(OC)c2)cc1OC` [Cisatracurium besylate] displayed a glomerular separation of 0.571 ± 0.3. The glomerular width in test [2] worked out at 1.21 ± 0.0036. In addition, the “fraction of imaged embryos annotated as normal kidney” value (from here on “fraction of imaged embryos annotated”) in test [3] is 0.833. Moreover, in test [4], the “pronephric angle neck segment” value amounted to 0.984 ± 0.035.
In test [1], `O=C1CC[C@@H](C(=O)N2CSC[C@H]2C(=O)O)N1` [Pidotimod] yielded a glomerular separation of 1.03 ± 0.42. For the same molecule, in test [2], the glomerular width was 1.05 ± 0.025. The “fraction of imaged embryos annotated” value in test [3] stood at 0.917. For the same molecule, the “pronephric angle neck segment” value in test [4] came out at 1.003 ± 0.0016.
For the molecule `COc1cc2c(cc1OC)C(=O)C(CC1CCN(Cc3ccccc3)CC1)C2` (stereo unspecified) [Donepezil hydrochloride], the glomerular separation in test [1] turned out to be 0.812 ± 0.32. In test [2], this molecule yielded a glomerular width of 1.13 ± 0.082. For the same molecule, the “fraction of imaged embryos annotated” value in test [3] stood at 0.833. The “pronephric angle neck segment” value in test [4] was 0.9843 ± 0.0083.
`CCCCOc1cc(C(=O)NCCN(CC)CC)c2ccccc2n1` [Dibucaine] registered a glomerular separation in test [1] of 1.35 ± 0.37. Further, the glomerular width in test [2] turned out to be 0.996 ± 0.044. For the same molecule, the “fraction of imaged embryos annotated” value in test [3] was 0.917. Moreover, the “pronephric angle neck segment” value in test [4] worked out at 1.007 ± 0.0089.
`Nc1ccc(S(=O)(=O)Nc2ccc(Cl)nn2)cc1` [Sulfachloropyridazine] returned a glomerular separation in test [1] of 0.92 ± 0.34. In addition, in test [2], the glomerular width was 0.973 ± 0.029. Also, in test [3], the “fraction of imaged embryos annotated” value turned out to be 0.75. The “pronephric angle neck segment” value in test [4] is 1.017 ± 0.0048.
In test [1], `CC(C)(C)c1ccc(C(O)CCCN2CCC(C(O)(c3ccccc3)c3ccccc3)CC2)cc1` (stereo unspecified) [Terfenadine] yielded a glomerular separation of 0.943 ± 0.3. This molecule displayed a glomerular width in test [2] of 1.023 ± 0.0083. For the same molecule, the “fraction of imaged embryos annotated” value in test [3] amounted to 0.583. Moreover, in test [4], the “pronephric angle neck segment” value is 1.02 ± 0.039.
As to `CCN(CC)CCOC(=O)C(Cc1cccc2ccccc12)CC1CCCO1` (stereo unspecified) [Nafronyl oxalate], in test [1], the glomerular separation worked out at 1.2 ± 0.63. The molecule further returned a glomerular width in test [2] of 0.945 ± 0.058. In addition, the “fraction of imaged embryos annotated” value in test [3] is 0.583. Further, the “pronephric angle neck segment” value in test [4] amounted to 1.04 ± 0.054.
`CCC(C)(CN(C)C)OC(=O)c1ccccc1` (stereo unspecified) [Amyleine hydrochloride] returned a glomerular separation in test [1] of 1.1 ± 0.77. Moreover, the glomerular width in test [2] was 1.04 ± 0.028. The “fraction of imaged embryos annotated” value in test [3] worked out at 0.833. Moreover, the “pronephric angle neck segment” value in test [4] worked out at 0.9967 ± 0.0077.
Taken in the same sequence, the figures for `CC(C)(C)NC(=O)[C@@H]1CN(Cc2cccnc2)CCN1C[C@@H](O)C[C@@H](Cc1ccccc1)C(=O)N[C@H]1c2ccccc2C[C@H]1O` [Indinavir sulfate] were 1.35 ± 0.6, 0.851 ± 0.062, 1 and 1.101 ± 0.002.
